# Measurements reported in PubChem BioAssay AID652136 (The Scripps Research Institute Molecular Screening Center, 2013).
# Among all 2,400 compounds or so, about 1,900 (79%) were called active. So high a share suggests a set chosen from earlier hits. Not all results are given here. Unmarked numbers belong to inactive results.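 The calls were made as follows: active = inhibition above the mean of all tested compounds plus 3 SD (cut at about 3% in these data); inactive = the rest.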
# Assay: SF-1 AF-2 mutant transactivation artefacts – cell-based, luminescence, counter-screen for DAX1 inhibitor project (AID 652136);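 also: 0% = DAX-1 transfected cells with DMSO and 100% = cells without DAX-1 with DMSO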
# Details: HEK293 StAR-luciferase, SF-1 AF2 mutant, at 6.8 µM, active compounds read high
row,Compound,inhibition
1,CN1OC[C@@H]2CN[C@H](c3ccc(-c4ccccc4)cc3)C[C@@H]21,5.72% (active)
2,CC[C@]1(O)CC2CN(CCc3c([nH]c4ccccc34)[C@@](C(=O)OC)(c3cc4c(cc3OC)N(C=O)[C@H]3[C@@](O)(C(=O)OC)[C@H](OC(C)=O)[C@]5(CC)C=CCN6CC[C@]43[C@@H]65)C2)C1 (some centres not stated),-7.3%
3,CC(C)c1ccc(Nc2nnc(SCC(=O)c3nnc(-c4ccccc4)o3)s2)cc1,5.91% (active)
4,Cc1csc(SCC(=O)Nc2sccc2C#N)n1,10.8% (active)
5,CCCc1cc(C(=O)Nc2ccc(C(=O)OC)cc2)cs1,3.67% (active)
6,O=C(Nc1ccccc1)Nc1nc2ccccc2s1,10.3% (active)
7,O=C(Nc1ncccc1O)c1ccc(S(=O)(=O)N2CCCC2)cc1,5.53% (active)
8,O=C(Nc1ncccc1O)c1ccc(C(=O)c2ccccc2)cc1,35.8% (active)
9,O=C(Nc1ccc2ccccc2c1[N+](=O)[O-])c1ccccc1,6.14% (active)
10,O=C(Nc1ccn(Cc2ccccc2)n1)c1n[nH]c([N+](=O)[O-])c1Cl,3.58% (active)
11,CC(C)(C)c1csc(NC2=NS(=O)(=O)c3ccccc32)n1,7.77% (active)
12,O=C(c1cc(-c2cccs2)on1)N1CCCCC1,4.85% (active)
13,Cc1ccccc1OCC(=O)Nc1ccc2c(c1)ncn2C,5.06% (active)
14,O=C1C(C=NCC2CCCO2)=C(O)c2ccccc21 (configuration not stated),4.34% (active)
15,CCOc1cccc(/C=C/c2ccc3ccccc3n2)c1OC(C)=O,2.8%
16,CCSc1nnc(NC(=O)c2ccc(C)cc2)s1,6.21% (active)
17,O=C(c1cnn2ccccc12)N1CCc2ccccc21,6.23% (active)
18,CCCc1cc(C(=O)Nc2ccc(Cl)cn2)cs1,6.47% (active)
19,O=C(O)c1ccc(N/N=C/c2cn(-c3ccccc3)nc2-c2cccs2)cc1,6.77% (active)
20,Cc1cc(C)c(C)c(S(=O)(=O)N2CCN(C(=O)c3ccc4c(=O)n5c(nc4c3)CCC5)CC2)c1C,-0.34%
21,CC(=O)Nc1cccc(-c2csc(Nc3cccc(C)n3)n2)c1,8.58% (active)
22,c1ccc2[nH]c(-c3nc4ccccc4[nH]3)nc2c1,8.74% (active)
23,CCOC(=O)c1c(S(=O)(=O)Nc2ccc(CN3CCC(C)CC3)cc2)c(C)n(C)c1C,1.43%

row,Compound,inhibition
1,CNCC(O)c1ccc(O)c(O)c1 (configuration not stated),-2.85%
2,O=C(CSc1cccc[n+]1[O-])c1ccc(-c2ccccc2)cc1,1.01%
3,Cc1ccnc(NC(=O)CNC(=O)c2ccccc2)c1,2.35%
4,c1ccc(Cc2c(-c3ccco3)nc3c4ccccc4ccn23)cc1,8.27% (active)
5,CC(C)c1ccc(Nc2ncccc2C#N)cc1,5.42% (active)
6,COc1ccc2nc(SCc3ccccc3)nc(C)c2c1,8.35% (active)
7,COc1ccccc1Cc1c(-c2ccc(F)cc2)nc2ccc(C)cn12,3.36% (active)
8,O=C(N/N=C\C1CC=CCC1)c1ccc(Br)o1 (configuration not stated),0.2%
9,CC(=O)Nc1cccc(C(=O)OCC(=O)c2ccc3c(c2)OCO3)c1,5.14% (active)
10,COc1ccc(-c2cn3ccsc3n2)cc1,6.15% (active)
11,Cc1c(C(=O)Nc2ccccn2)oc2ccc(Br)cc12,8.11% (active)
12,Fc1ccc2cnc(-c3ccccc3)cc2c1,5.1% (active)
13,O=C(NCCc1ccc(F)cc1)c1ccc2nccnc2c1,8.87% (active)
14,O=C(c1cc(-c2ccccc2O)on1)N1CCCC1,7.17% (active)
15,CCN(c1ccccc1)S(=O)(=O)c1ccc(OCC(=O)N2CCCC2)cc1,1.13%
16,NC(=O)CSc1nnc(NC(=O)c2ccc3ccccc3c2)s1,7.69% (active)
17,O=c1c2c(nc3n1CCCCC3)sc1c(O)cccc12,7.48% (active)
18,Nc1ccc(C(=O)Nc2ccccc2N)cc1,42.6% (active)
19,Cc1sc(NC(=O)c2ccc3ncsc3c2)c(C(N)=O)c1C,5.5% (active)
20,Cc1ccc(S(=O)Cc2ccc(C(=O)N3CCN(C4CCCCC4)CC3)o2)cc1 (configuration not stated),2.33%
21,CCN(CC(=O)Nc1c(F)cccc1F)C(=O)c1cnc(C)cn1,0.25%
22,O=C(Nc1ncccc1O)c1ccc(S(=O)(=O)N2CCCCCC2)cc1,2.43%
23,O=C(Nc1ccccc1)c1ccc2c(c1)OCCCO2,7.83% (active)

row,Compound,inhibition
1,COc1ccc(CCNC(=O)COC(=O)Cc2ccccc2F)cc1,-0.5%
2,CCc1ccc2oc(-c3ccc(N)cc3)nc2c1,4.11% (active)
3,Cc1cc(OCc2cc(C(=O)NCc3cc(C(C)C)no3)no2)cc(C)c1Cl,3.41% (active)
4,CC1CCN(CCCNC(=O)CN2C(=O)CSc3ccc(S(=O)(=O)N4CCCCC4)cc32)CC1,1.65%
5,Clc1ccc(Nc2nc(-c3cccs3)cs2)nc1,7.52% (active)
6,COc1cc(C2c3cc4c(cc3C(O)C3COC(=O)C23)OCO4)cc(OC)c1OC (configuration not stated),-5.65%
7,CCCNC(=O)C1CC(=O)N(c2ccc(OCc3ccccc3)cc2)C1 (configuration not stated),4.36% (active)
8,Cc1ccc(C(=O)NNC(=O)c2ccc3c(c2)OCCO3)cc1,2.35%
9,O=C(NCCOc1ccccc1)c1ccccc1F,6.6% (active)
10,Cn1ccnc1SCC(=O)Nc1ccc2c(c1)OCCO2,5.39% (active)
11,Cc1cc(N)n2nc(-c3ccc(C(C)(C)C)cc3)cc2n1,8.64% (active)
12,CSCCC(NC(=O)c1ccco1)C(=O)Nc1cc(C)ccn1 (configuration not stated),7.83% (active)
13,O=C(NC(=S)NC1CCCCC1)c1ccc(Cl)cc1,4.24% (active)
14,Cc1ccccc1Nc1nc(N)nc(CSc2ccccc2)n1,9.51% (active)
15,COc1ccccc1CCC(=O)OCC(=O)N1CCN(S(=O)(=O)c2ccc(C)cc2C)CC1,1.55%
16,COc1ccc(-c2csc(Nc3ccccn3)n2)cc1,5.68% (active)
17,O=C(c1cnn(-c2ccc(Cl)cc2)c1)c1ccccc1O,7.41% (active)
18,Cc1ccc(-n2cc3ccc([N+](=O)[O-])cc3n2)cc1,6.18% (active)
19,C=CCn1c(SCC(=O)Nc2ccc(NC(C)=O)cc2)nc2sc(C)c(C)c2c1=O,-2.48%
20,CN(C(=O)c1cc2c(=O)n3ccccc3nc2s1)C1CCCCC1,3.77% (active)
21,Brc1ccc2nc(N3CCCC3)sc2c1,4.08% (active)
